DAX1 inh-1 = DAX1 (NR0B1) inhibition, primary screen. inhibition, % at 6.8 µM. AID 652010. 370,000 tested, 1.1% active. HEK293T StAR-luciferase reporter, SF-1/DAX-1 repression relief;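 active = inhibition above the mean over all tested compounds plus 3 SD, cut at about 3.6% in these data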;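 also: higher inhibition means more luminescence from relief of DAX-1 repression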
ssDAF12 agonist = activators of S. stercoralis DAF-12 nuclear receptor | HEK293 ssDAF-12/GRIP1 lit1-tk-luc reporter, luminescence; % of 3 µM dafachronic acid response | activation, % at 6.8 µM | 370,000 tested, 1% active;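 active = activation above the mean over all tested compounds plus 3 SD, cut at about 0.9% in these data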
hcDAF-12 act = activates DAF-12 receptor from parasite H. contortus | HEK293 hcDAF-12 lit1-tk-luc reporter, luminescence; 0% DMSO, 100% Δ7-dafachronic acid | 370,000 tested, 1.4% active | activation, % at 6.8 µM | AID 652067;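 active = activation above the mean of all tested compounds plus 3 SD, cut at about 5.5% in these data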
SMARCA2 act = SMARCA2 function activation, primary screen; MG213 cells, MMTV-luciferase reporter, dexamethasone, overnight; activation, % at 9.1 µM; AID 652017; 370,000 tested, 1% active; in the data active = activation above about 7.8%
DAX1 inh-2 = inhibitors of human orphan nuclear receptor DAX1 (NR0B1) | HEK293 Gal4-DAX1 luciferase reporter, luminescence | inhibition, % at 6.75 µM | 340,000 tested, 0.99% active | AID 504766;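 active = inhibition above the mean over all tested compounds plus 3 SD, cut at about 4.2% in these data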;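 also: inhibition shows as a rise in luminescence from relieved DAX1 repression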
Target sequence (P51843 207-470 limits assumed): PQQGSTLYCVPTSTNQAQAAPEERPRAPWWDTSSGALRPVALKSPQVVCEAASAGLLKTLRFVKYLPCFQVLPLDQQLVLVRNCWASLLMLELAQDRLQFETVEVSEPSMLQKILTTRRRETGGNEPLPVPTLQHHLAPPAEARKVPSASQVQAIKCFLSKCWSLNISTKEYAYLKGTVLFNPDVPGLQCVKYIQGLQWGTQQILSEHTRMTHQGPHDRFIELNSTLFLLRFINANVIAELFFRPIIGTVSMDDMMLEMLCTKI
hgDAF-12 ag = agonists of H. glycines DAF-12 nuclear receptor. HEK293 GAL4-hgDAF12 UAS-luciferase reporter, agonist luminescence; normalized to butyrate control. activation, % at 6.8 µM. 370,000 tested, 1.8% active. AID 687014;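 active = activation above a cutoff set at the mean of all screened compounds plus 3 SD, cut at about 10% in these data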
Hits are given with their value. A selection: hits, their analogues and other compounds. The true share with any hit is near 4.8%.

O=C(NC1CCCCCCC1)c1cc([N+](=O)[O-])ccc1Cl was read as DAX1 inh-1 inactive, ssDAF12 agonist inactive, hcDAF-12 act inactive, SMARCA2 act inactive, DAX1 inh-2 inactive and hgDAF-12 ag inactive.
Screening O=C(c1cnn2c(C(F)F)cc(-c3ccccc3)nc12)N1CCSCC1 returned DAX1 inh-1 inactive, ssDAF12 agonist inactive, hcDAF-12 act inactive, SMARCA2 act inactive, DAX1 inh-2 4.6 and hgDAF-12 ag inactive.
Cc1[nH]c2ccccc2c1/C=N/NC(=O)c1ccccc1 was read as DAX1 inh-1 inactive, ssDAF12 agonist inactive, hcDAF-12 act inactive, SMARCA2 act inactive, DAX1 inh-2 4.5 and hgDAF-12 ag inactive.
Screening Nc1[nH]n(-c2ccccc2)c(=O)c1N=Nc1ccc(F)cc1 returned DAX1 inh-1 inactive, ssDAF12 agonist inactive, hcDAF-12 act inactive, SMARCA2 act inactive and hgDAF-12 ag inactive.
For CCN(CC)c1ccc(NC(=O)c2cncc(Br)c2)cc1 the results were DAX1 inh-1 inactive, ssDAF12 agonist inactive, hcDAF-12 act inactive, SMARCA2 act inactive, DAX1 inh-2 inactive and hgDAF-12 ag 12.6.
For Cc1cccc(N=C2NC(=O)/C(=C\c3cccs3)S2)c1 the results were DAX1 inh-1 inactive, ssDAF12 agonist inactive, hcDAF-12 act inactive, SMARCA2 act 7.9, DAX1 inh-2 inactive and hgDAF-12 ag inactive.
Screening COc1ccccc1NC(=O)NC(N)=O returned DAX1 inh-1 inactive, ssDAF12 agonist inactive, hcDAF-12 act inactive, SMARCA2 act inactive, DAX1 inh-2 4.3 and hgDAF-12 ag inactive.
Screening Cc1cccc(C(=O)NNC2=C(C(=O)C(F)(F)F)CCC2)c1O returned DAX1 inh-1 inactive, ssDAF12 agonist inactive, hcDAF-12 act inactive, SMARCA2 act inactive, DAX1 inh-2 inactive and hgDAF-12 ag 12.
For COC(=O)[C@]12C[C@H](CC(=O)NCCCN3CCCC3=O)C(=O)N(Cc3ccc4c(c3)OCO4)C1=C[C@H](C(C)C)O[C@@H]2C1CC1 the results were DAX1 inh-1 inactive, ssDAF12 agonist inactive, hcDAF-12 act inactive, SMARCA2 act inactive and hgDAF-12 ag inactive.
For CCCC(=O)OC[C@H]1CN(C2CCCC2)S(=O)(=O)c2c(Oc3ccc(F)cc3OC)cccc2O1 the results were DAX1 inh-1 inactive, ssDAF12 agonist inactive, hcDAF-12 act inactive, SMARCA2 act inactive and hgDAF-12 ag inactive.
For COC(=O)c1sc(-c2ccc(Cl)cc2)cc1NC(=O)COCC(=O)O the results were DAX1 inh-1 inactive, ssDAF12 agonist inactive, hcDAF-12 act inactive, SMARCA2 act inactive, DAX1 inh-2 inactive and hgDAF-12 ag inactive.
Cc1sc2nc(SCC(=O)Nc3cccc(C(=O)O)c3)[nH]c(=O)c2c1C was read as DAX1 inh-1 inactive, ssDAF12 agonist inactive, hcDAF-12 act inactive, SMARCA2 act inactive, DAX1 inh-2 inactive and hgDAF-12 ag inactive.
For COc1cccc(-c2ccc(=O)n(CC(=O)NCCN3CCOCC3)n2)c1 the results were DAX1 inh-1 inactive, ssDAF12 agonist 0.9, hcDAF-12 act inactive, SMARCA2 act inactive, DAX1 inh-2 inactive and hgDAF-12 ag inactive.
`O=C(NC(=S)Nc1cccnc1Cl)c1ccc(F)cc1` gave DAX1 inh-1 inactive, ssDAF12 agonist inactive, hcDAF-12 act inactive, SMARCA2 act inactive, DAX1 inh-2 5.4 and hgDAF-12 ag inactive.
O=C1CCC[C@H]2C[C@H](NCc3cccc(Cl)c3)CC[C@]23CCCN13 was read as ssDAF12 agonist inactive, hcDAF-12 act inactive and hgDAF-12 ag inactive.
`Cc1ccc(-c2noc(CCCC(=O)NC3CCCCC3)n2)cc1` gave DAX1 inh-1 inactive, ssDAF12 agonist inactive, hcDAF-12 act inactive, SMARCA2 act inactive, DAX1 inh-2 inactive and hgDAF-12 ag inactive.
`CCCCC[C@H](C)N1C[C@@H](COCc2ccccc2)Oc2cc(N3CCC[C@H]3COC)ccc2S1(=O)=O` gave DAX1 inh-1 inactive, ssDAF12 agonist inactive, hcDAF-12 act inactive, SMARCA2 act inactive and hgDAF-12 ag inactive.
For Oc1ccc(/C=N/Nc2ncnc3nc[nH]c23)cc1 the results were DAX1 inh-1 inactive, ssDAF12 agonist inactive, hcDAF-12 act inactive, SMARCA2 act inactive, DAX1 inh-2 inactive and hgDAF-12 ag inactive.
`COc1cc(-c2cc(NC=O)c3ncc(-c4ccc(C(C)=O)cc4)n3c2)cc(OC)c1OC` gave DAX1 inh-1 inactive, ssDAF12 agonist inactive, hcDAF-12 act inactive, SMARCA2 act inactive and hgDAF-12 ag inactive.
Screening COc1cccc(NC(=S)N(CCCN2CCCC2)Cc2cccn2Cc2ccc(Cl)cc2)c1 returned DAX1 inh-2 4.4.

Screening results as filed in PubChem.
